For some of these results: Results with a measured potency or affinity are listed apart. A value given as a limit tells only on which side of the number the result lay.

The target in assay [1] is T1, Methionyl-tRNA synthetase, putative (Leishmania donovani (strain BPK282A1)) (UniProt E9BF75).
T1 sequence (whole entry): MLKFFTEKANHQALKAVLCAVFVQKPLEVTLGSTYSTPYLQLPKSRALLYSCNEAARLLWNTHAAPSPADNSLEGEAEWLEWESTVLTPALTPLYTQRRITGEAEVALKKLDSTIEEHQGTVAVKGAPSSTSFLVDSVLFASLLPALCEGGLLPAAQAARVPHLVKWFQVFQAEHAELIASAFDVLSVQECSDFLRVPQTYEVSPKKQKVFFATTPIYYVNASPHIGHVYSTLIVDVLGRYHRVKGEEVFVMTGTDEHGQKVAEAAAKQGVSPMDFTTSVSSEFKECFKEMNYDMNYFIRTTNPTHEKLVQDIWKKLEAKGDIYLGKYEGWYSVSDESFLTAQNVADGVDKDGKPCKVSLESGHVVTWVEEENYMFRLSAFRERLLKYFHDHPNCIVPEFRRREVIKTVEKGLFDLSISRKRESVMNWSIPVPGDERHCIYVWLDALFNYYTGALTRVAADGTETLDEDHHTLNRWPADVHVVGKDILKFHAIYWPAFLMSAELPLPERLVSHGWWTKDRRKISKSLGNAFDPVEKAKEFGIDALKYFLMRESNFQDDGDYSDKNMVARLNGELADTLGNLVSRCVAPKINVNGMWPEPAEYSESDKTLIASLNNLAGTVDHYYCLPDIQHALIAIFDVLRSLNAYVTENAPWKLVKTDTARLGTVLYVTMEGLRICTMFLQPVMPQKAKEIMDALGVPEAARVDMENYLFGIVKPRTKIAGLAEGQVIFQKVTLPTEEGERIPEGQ
Put plainly: Leishmania donovani Methionine tRNA synthetase (LdMetRS):v7. Dose response assay. On the set-up: conc 80 nM, time 150 minutes. It counts as functional.

Assay [2] has as its target Protein translocase subunit SecA (Escherichia coli (strain K12)) (UniProt P10408). Put plainly: Assay to Identify E. coli SecA ATPase Inhibitors. It is filed as functional. Details: scale not given: direction of the effect not stated beside the values. Particulars: 30 µM.
The target of assay [3] is T2, Ubiquitin-activating enzyme e1, putative (Leishmania donovani (strain BPK282A1)) (UniProt E9BSI1).
T2 sequence (whole entry): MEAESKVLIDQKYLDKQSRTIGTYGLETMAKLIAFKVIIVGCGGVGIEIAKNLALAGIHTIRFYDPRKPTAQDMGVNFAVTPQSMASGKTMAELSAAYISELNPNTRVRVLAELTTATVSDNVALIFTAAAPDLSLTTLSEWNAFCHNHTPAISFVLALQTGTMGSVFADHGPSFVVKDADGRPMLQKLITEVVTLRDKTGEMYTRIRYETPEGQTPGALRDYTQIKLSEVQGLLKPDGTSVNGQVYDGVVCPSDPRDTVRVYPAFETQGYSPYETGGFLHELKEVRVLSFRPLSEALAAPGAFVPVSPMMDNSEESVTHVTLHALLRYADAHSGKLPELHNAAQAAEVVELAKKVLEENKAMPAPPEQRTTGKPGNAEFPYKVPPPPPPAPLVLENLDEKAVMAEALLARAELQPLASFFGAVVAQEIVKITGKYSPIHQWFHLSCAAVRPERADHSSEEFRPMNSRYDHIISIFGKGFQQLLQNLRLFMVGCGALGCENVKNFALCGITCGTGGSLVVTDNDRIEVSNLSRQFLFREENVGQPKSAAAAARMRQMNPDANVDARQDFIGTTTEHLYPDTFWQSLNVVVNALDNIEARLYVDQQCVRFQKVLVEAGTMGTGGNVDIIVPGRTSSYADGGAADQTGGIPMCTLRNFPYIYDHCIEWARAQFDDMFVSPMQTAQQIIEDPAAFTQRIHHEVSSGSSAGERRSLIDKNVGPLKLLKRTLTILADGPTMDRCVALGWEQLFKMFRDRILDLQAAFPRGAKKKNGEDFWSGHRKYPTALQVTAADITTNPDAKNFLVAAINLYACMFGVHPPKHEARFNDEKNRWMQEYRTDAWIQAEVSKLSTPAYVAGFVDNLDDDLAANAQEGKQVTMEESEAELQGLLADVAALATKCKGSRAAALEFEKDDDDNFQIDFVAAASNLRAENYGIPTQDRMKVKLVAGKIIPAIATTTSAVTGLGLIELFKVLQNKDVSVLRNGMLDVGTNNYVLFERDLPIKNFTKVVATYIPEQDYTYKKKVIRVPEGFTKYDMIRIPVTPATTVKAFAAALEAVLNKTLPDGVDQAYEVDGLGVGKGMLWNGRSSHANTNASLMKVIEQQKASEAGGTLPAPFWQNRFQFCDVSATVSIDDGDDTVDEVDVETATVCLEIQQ
Description: Leishmania donovani Ubiquitin Activating Enzyme (LdE1). On the set-up: scale not given: direction of the effect not stated beside the values. Particulars: 30 µM. It is filed as functional.

Assay [4] deals with AMP-activated protein kinase, AMPK (Homo sapiens) (UniProt P54646+O43741+P54619+Q9UGJ0+Q9Y478+Q13131+Q9UGI9). Description: AMP-dependent Kinase enzyme assay. An in vitro enzyme assay that detects ADP turnover that is directly proportional to AMPK activity. This uses naive AMPK that is activated during the assay with MK-8722. Details: scale not given: direction of the effect not stated beside the values. Particulars: 30 µM. It counts as functional.

Assay [5] concerns the target Sialic acid-binding Ig-like lectin 9 (Homo sapiens) (UniProt Q9Y336). Description: Hs-Siglec9 ALPHAscreen SOP 20170721. As to conditions: 10 µM. Details: scale not given: direction of the effect not stated beside the values.
For a further assay, the system named is Trypanosoma cruzi. Put plainly: Trypanosoma cruzi phosphomannomutase and mannose-1-phosphate guanylyltransferase assay. On the set-up: scale not given: direction of the effect not stated beside the values. As to conditions: 10 µM. It counts as functional.
For assay [6], the target named is T3, Arginase-2, mitochondrial (Homo sapiens) (UniProt P78540).
T3 sequence (whole entry): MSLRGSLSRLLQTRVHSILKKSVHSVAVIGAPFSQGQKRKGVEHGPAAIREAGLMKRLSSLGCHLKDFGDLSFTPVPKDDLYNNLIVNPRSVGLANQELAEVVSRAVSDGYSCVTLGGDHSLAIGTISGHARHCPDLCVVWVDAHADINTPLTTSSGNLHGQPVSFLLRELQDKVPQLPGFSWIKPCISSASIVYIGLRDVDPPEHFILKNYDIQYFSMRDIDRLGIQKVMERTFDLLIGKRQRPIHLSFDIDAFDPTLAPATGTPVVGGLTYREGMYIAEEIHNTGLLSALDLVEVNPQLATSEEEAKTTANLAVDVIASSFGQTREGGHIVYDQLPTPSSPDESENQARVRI
Description: in vitro enzyme assay to detect the production of urea directly proportional to the activity of Arginase II. It is filed as functional. On the set-up: scale not given: in the data most compounds retested in dose-response had high values. Particulars: 33.3 µM.

Assay [7] addresses T4, Proteasome subunit beta (Trypanosoma cruzi) (UniProt O96673).
T4 sequence (whole entry): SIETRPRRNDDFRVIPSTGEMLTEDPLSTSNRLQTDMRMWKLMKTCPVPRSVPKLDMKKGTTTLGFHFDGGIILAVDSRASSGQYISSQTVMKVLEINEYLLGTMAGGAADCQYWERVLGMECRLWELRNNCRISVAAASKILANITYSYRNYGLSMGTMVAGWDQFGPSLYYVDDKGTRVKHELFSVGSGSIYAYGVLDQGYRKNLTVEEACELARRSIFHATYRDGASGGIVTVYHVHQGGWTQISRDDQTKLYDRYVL
Put plainly: Trypanosoma cruzi proteasome chymotrypsin-like activity (TcProtChymo) assay. It counts as functional. On the set-up: scale not given: in the data most compounds retested in dose-response had high values. As to conditions: 9.37 µM.

The species named for another assay is Homo sapiens. Put plainly: To identify inhibition of the IFN signalling (Jak-Stat) pathway via expression of an eGFP reporter gene under the control of an IFN-stimulated response element (ISRE) containing MxA promoter. It counts as functional. On the set-up: scale not given: direction of the effect not stated beside the values. Particulars: 30 µM.
The target in assay [8] is T5, Tyrosyl-tRNA synthetase, putative (Trypanosoma cruzi (strain CL Brener)) (UniProt Q4DSP6).
T5 sequence (whole entry): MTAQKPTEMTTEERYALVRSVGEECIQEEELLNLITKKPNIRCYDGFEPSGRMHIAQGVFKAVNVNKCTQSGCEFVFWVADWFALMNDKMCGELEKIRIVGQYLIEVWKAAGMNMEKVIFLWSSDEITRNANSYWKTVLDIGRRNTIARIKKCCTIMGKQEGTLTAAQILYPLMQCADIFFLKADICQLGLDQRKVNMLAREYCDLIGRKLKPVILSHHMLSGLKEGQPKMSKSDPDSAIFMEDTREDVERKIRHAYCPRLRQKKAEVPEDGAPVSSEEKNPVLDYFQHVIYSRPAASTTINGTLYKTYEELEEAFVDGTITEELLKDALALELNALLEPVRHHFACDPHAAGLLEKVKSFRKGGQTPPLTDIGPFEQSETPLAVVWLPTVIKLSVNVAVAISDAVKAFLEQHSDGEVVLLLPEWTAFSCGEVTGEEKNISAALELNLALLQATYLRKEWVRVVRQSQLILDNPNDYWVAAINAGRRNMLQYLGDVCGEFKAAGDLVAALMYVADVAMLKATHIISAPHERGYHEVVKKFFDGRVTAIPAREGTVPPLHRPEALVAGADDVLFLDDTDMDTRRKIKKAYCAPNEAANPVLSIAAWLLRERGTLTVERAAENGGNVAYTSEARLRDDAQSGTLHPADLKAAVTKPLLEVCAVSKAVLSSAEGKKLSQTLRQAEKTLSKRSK
Description: Trypanosoma cruzi tyrosyl tRNA synthetase (TcYRS) _High Tyrosine SOP. It is filed as functional. On the set-up: scale not given: in the data most compounds retested in dose-response had high values. Particulars: 30 µM.

Assay [9] deals with T5, Tyrosyl-tRNA synthetase, putative (Trypanosoma cruzi (strain CL Brener)). Description: Trypanosoma cruzi tyrosyl tRNA synthetase (TcYRS) SOP. It is filed as functional. Details: scale not given: direction of the effect not stated beside the values. Particulars: 30 µM.
For assay [10], the target named is Chromo domain-containing protein 1 (Saccharomyces cerevisiae (strain ATCC 204508 / S288c) (Baker's yeast)) (UniProt P32657). Description: ScCHD-1 Enzyme Inhibition Assay. As to conditions: 30 µM. It counts as functional. Details: scale not given: in the data most compounds retested in dose-response had high values.
Sequence of Chromo domain-containing protein 1 (Saccharomyces cerevisiae (strain ATCC 204508 / S288c) (Baker's yeast)) (P32657 whole entry, the tested form may be a part): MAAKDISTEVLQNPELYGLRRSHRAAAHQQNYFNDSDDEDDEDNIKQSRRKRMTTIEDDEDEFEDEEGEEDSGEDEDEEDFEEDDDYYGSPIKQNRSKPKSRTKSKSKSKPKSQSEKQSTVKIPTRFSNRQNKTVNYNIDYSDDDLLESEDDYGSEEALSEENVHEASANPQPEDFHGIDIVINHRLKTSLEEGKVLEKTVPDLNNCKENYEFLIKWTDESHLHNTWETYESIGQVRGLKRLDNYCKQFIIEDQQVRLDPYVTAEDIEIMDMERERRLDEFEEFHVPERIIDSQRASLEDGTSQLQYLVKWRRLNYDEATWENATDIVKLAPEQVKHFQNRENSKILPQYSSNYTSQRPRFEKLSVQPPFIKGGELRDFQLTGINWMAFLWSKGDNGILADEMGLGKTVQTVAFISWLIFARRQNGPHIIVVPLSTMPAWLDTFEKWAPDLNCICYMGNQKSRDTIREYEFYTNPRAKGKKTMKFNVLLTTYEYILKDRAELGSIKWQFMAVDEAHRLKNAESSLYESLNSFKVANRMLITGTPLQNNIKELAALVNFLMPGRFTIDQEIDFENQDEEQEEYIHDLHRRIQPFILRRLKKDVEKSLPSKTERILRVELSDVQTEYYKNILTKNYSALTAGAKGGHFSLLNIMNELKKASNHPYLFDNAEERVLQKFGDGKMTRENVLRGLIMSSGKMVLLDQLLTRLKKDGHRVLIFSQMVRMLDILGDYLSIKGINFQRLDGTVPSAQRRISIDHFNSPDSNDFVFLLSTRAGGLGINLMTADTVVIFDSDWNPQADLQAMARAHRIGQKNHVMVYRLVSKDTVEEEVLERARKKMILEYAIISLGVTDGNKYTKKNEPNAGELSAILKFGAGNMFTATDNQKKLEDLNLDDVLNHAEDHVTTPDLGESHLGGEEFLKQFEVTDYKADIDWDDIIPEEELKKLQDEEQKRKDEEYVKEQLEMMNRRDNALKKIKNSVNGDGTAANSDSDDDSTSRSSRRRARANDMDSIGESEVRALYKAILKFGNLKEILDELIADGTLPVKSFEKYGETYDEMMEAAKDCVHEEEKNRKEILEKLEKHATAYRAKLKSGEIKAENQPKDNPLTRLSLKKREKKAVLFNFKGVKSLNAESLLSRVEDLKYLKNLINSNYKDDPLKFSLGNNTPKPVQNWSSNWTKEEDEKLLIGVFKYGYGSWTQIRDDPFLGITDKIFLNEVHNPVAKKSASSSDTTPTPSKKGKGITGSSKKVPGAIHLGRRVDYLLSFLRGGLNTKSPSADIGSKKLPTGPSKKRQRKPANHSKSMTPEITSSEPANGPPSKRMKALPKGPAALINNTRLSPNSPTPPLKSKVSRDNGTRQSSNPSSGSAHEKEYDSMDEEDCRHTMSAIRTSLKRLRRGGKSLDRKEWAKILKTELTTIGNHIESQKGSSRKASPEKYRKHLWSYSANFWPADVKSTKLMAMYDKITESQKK

Sequence of Protein translocase subunit SecA (Escherichia coli (strain K12)) (P10408 whole entry): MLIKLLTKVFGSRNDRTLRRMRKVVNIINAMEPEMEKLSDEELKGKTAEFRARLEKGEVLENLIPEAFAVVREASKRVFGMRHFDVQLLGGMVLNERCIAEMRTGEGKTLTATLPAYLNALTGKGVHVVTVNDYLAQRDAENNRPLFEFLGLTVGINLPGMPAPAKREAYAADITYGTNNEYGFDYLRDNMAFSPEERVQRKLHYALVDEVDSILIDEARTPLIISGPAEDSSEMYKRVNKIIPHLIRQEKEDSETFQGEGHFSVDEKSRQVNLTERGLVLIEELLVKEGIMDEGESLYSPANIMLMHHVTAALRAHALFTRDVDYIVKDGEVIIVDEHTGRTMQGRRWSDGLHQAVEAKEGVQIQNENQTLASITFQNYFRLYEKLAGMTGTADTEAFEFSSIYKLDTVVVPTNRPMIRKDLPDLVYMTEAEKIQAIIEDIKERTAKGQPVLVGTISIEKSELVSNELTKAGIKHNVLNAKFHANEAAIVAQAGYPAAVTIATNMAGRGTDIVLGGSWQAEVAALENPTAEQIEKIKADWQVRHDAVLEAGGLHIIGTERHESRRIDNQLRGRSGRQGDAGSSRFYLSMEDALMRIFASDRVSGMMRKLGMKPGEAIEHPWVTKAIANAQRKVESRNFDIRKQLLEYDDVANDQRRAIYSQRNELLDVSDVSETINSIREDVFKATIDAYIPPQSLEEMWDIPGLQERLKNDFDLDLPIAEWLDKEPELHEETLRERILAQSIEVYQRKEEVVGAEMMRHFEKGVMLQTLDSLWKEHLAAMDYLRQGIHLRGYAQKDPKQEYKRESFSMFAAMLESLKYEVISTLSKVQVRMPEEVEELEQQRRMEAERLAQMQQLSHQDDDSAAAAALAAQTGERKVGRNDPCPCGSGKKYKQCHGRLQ
Sequence of Sialic acid-binding Ig-like lectin 9 (Homo sapiens) (Q9Y336 whole entry): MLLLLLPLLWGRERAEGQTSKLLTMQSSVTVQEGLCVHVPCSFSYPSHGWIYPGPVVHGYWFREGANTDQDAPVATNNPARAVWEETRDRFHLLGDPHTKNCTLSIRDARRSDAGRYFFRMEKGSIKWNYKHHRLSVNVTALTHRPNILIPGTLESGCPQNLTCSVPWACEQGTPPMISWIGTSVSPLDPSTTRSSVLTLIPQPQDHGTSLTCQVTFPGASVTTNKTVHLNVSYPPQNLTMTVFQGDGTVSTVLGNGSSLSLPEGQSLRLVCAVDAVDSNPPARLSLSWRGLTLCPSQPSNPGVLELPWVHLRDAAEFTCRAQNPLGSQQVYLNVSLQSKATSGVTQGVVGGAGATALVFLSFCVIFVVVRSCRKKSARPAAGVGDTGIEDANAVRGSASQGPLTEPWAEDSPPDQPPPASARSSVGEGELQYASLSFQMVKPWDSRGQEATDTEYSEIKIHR

Regarding `Cc1cc(C)c(CNC(=O)N2CCCC2c2cccn2C)c(=O)[nH]1` (stereo unspecified), the PXC50 was 4.01 in assay [1] (BOTTOM 1.39525403, HILLSLOPE 1.863289847, MAX_EFFECT 51.97132616, TOP 100.0); 4.22 in assay [1] (BOTTOM -10.14330359, HILLSLOPE 0.427510045, MAX_EFFECT 50.72463768, TOP 100.0); less than 4 in assay [1] (MAX_EFFECT 28.8676236); less than 4 in assay [1] (MAX_EFFECT 30.90211132); less than 4 in [1] (MAX_EFFECT 48.51485149). Also, the Percent Effect in [2] was -1.81%; in [3] it was 8.86%; in assay [4], 3.05%; in [5], 2.38%; with Trypanosoma cruzi it was 2.97%; in [6], 3.66%. Further, the Percent Effect is 10.6% in assay [7]; -3.9% in the assay listed under Homo sapiens; 13.5% in [8]; 27.9% in assay [9]; -14.4% in [10].
In the case of `NC[C@H]1CC[C@H](C(NC(=O)c2cccc(F)c2)c2ccccn2)CC1` (stereo partly specified), the PXC50 in [1] (MAX_EFFECT 33.33333333), in [1] (MAX_EFFECT 43.95393474), in assay [1] (MAX_EFFECT 49.10394265), in assay [1] (MAX_EFFECT 49.8349835) and in assay [1] (MAX_EFFECT 55.07246377) was less than 4 in each case. Besides, the Percent Effect in [2] was 0.535%; in assay [3] it was 12%; in [5] it was -8.09%; in the assay with Trypanosoma cruzi, 6.51%; in assay [6], -0.443%; in assay [7] it was 9.36%. The Percent Effect is 8.62% in the assay filed under Homo sapiens, 31.8% in assay [8], 45% in [9] and -26.3% in assay [10].

The values above are taken from ChEMBL document CHEMBL3988442, “University of Dundee, Small-Polar-MMV Screening Library” (2021).
